Test results published in PubChem BioAssay (NCI).
About 83,000 compounds went through this panel and 20% of them were active in at least one assay; those are over-represented in the sample as a whole.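 The test compound was applied at a single concentration to cells in 96-well plates for 48 hours, and percent growth was recorded.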 Values without a mark were called inactive. Activity calls are given as the source filed them. The calls were made as follows: active = growth percent below 10; inactive = the rest.

Key:
Experiment in all cases: NCI-60 one-dose screen, 48 h (100 = growth as untreated, 0 = no growth, -100 = all killed)
Conditions in all cases: 10 µM unless noted
HT29 colon = test system: HT29 colon
SNB-75 CNS = test system: SNB-75 CNS
SNB-19 CNS = test system: SNB-19 CNS
U251 CNS = test system: U251 CNS
PC-3 prostate = test system: PC-3 prostate
UACC-62 melanoma = test system: UACC-62 melanoma
LOX IMVI melanoma = test system: LOX IMVI melanoma
SK-MEL-28 melanoma = test system: SK-MEL-28 melanoma
SK-MEL-2 melanoma = test system: SK-MEL-2 melanoma
SK-MEL-5 melanoma = test system: SK-MEL-5 melanoma

Structure (SMILES) | growth (HT29 colon) | growth (SNB-75 CNS) | growth (SNB-19 CNS) | growth (U251 CNS) | growth (PC-3 prostate) | growth (UACC-62 melanoma) | growth (LOX IMVI melanoma) | growth (SK-MEL-28 melanoma) | growth (SK-MEL-2 melanoma) | growth (SK-MEL-5 melanoma)
COc1cc([C@@H]2c3cc4c(cc3C(O[C@@H]3O[C@@H]5CO[C@@H](c6cccs6)OC5[C@H](O)[C@H]3O)C3COC(=O)[C@@H]32)OCO4)cc(OC)c1O (stereo partly specified) | -24.8% (active) | -37% (active) | 1.98% (active) | -15.5% (active) | 4.52% (active) | -54.3% (active) | -37.3% (active) | -29% (active) | -47.3% (active) | 
CCn1c2c(c3ccccc31)SC1c3cccn3CCN1C2=S (stereo unspecified) | 90.2% | 79.6% | 95.8% | 93.8% | 89.1% | 81% | 96.8% | 110% | 89.9% | 
Cc1scc2c1N(C(=O)CN1CCN(C)CC1)c1ccccc1NC2=O | 104% | 110% | 111% | 99.6% | 98% | 109% | 99.7% | 110% | 113% | 
CO[C@H]1CC(O[C@@H]2/C(C)=C/C[C@@H]3C[C@@H](C[C@]4(CC[C@H](C)[C@@H](C5CCCCC5)O4)O3)OC(=O)[C@@H]3C=C(C)/C(=N/O)[C@H]4OC/C(=C\C=C\[C@@H]2C)[C@]43O)O[C@@H](C)C1O (stereo partly specified) | -70.9% (active) | -90.4% (active) | -96.6% (active) | -87.6% (active) | -80.4% (active) | -93.4% (active) | -92.9% (active) | -87.3% (active) | -71.8% (active) | 
C=CCCCCCCCCC(=O)[O][Sn]([CH2]CCC)([CH2]CCC)[CH2]CCC | -76.3% (active) | -98.2% (active) | -79.2% (active) | -74% (active) | -93.5% (active) | -90.4% (active) | -90.9% (active) | -93.5% (active) | -71.2% (active) | 
COc1ccc(/C=C2\COc3ccc(O)c(O)c3C2=O)cc1OC | 8.1% (active) | 42.1% | 22.4% | 5.85% (active) | 11.7% | -29.4% (active) | -68% (active) | 57.2% | 76% | 
COC1CC2CCC(C)C(O)(O2)C(=O)C(=O)N2CCCCC2C(=O)OC(C(C)CC2CCC(O)C(OC)C2)CC(=O)C(C)C=C(C)C(O)C(OC)C(=O)C(C)CC(C)/C=C/C=C/C=C1C (stereo unspecified) | 43.7% | 13.5% | 38.1% | 35.8% | 31.3% | 36.5% | 39% | 54.1% | 35.9% | 
Cc1c(N(C)CS(=O)(=O)O)c(=O)n(-c2ccccc2)n1C | 97.7% | 111% | 101% | 100% | 94.8% | 96.9% | 104% | 108% | 106% | 
COc1cc(C2CC(=O)Nc3c2cc(Br)c2ccccc32)cc(Br)c1OC (stereo unspecified) | 6.78% (active) | -42.7% (active) | 60.7% | 17.2% | 39% | 51.7% | 28.3% | 73% | 58.7% | 
CCOC(=O)/C(=C/c1ccccc1)C(=O)c1ccccc1 | 84.1% | 49.6% | 85.4% | 68.1% | 80.6% |  |  | 94.3% |  | 66.5%
COc1cc(/C=C/C(=O)c2c(-c3ccc(Cl)cc3)nc3sc(C)nn23)cc(OC)c1OC | 86.6% | 77.3% | 90.8% | 76.4% | 53.6% |  | 61.6% | 94% | 44% | 20.9%
Cc1cc2c(C#N)n3c(c2cc1C)C(=O)C(c1ccccc1)Oc1ccccc1-3 (stereo unspecified) | 18.5% | 15.6% | 35.9% | 18.3% | 28.3% |  |  | 85.1% | 45.2% | 22.7%
CCC[C@H](N[C@@H](C)C(=O)N1[C@H](C(=O)O)C[C@@H]2CCCC[C@@H]21)C(=O)OCC | 100% | 112% | 104% | 93.6% | 91.8% | 104% | 89.8% | 123% | 112% | 
CC12CCCCC1C(C(N)=O)C(=O)O2 (stereo unspecified) | 112% | 96.1% | 100% | 104% | 101% | 98.8% | 96.4% | 105% | 104% | 
CC[C@]1(O)CC2CN(CCc3c([nH]c4ccccc34)[C@@](C(=O)OC)(c3cc4c(cc3OC)N(C)[C@H]3[C@@](O)(C(=O)OC)[C@H](OC(C)=O)[C@]5(CC)C=CCN6CC[C@]43[C@@H]65)C2)C1 (stereo partly specified) | 3.18% (active) | 5.29% (active) | 43.8% | 17.3% | 28.1% |  | 18.9% | 68.1% | 34.3% | -61.3% (active)
Cc1cc(C(=O)O)c(C)cc1C(=O)O | 103% | 97% | 107% | 109% | 92.3% |  | 103% | 108% | 104% | 99.9%
CCOC(=O)C1=C(COCCN)NC(C)=C(C(=O)OC)C1c1ccccc1Cl (stereo unspecified) | 11.4% | 72.3% | 102% | 52.8% | 66.9% | 60.5% | 32.3% | 75.9% | 90.2% | 
O=C1CN(CO)C(=O)CN1CO | 109% | 94.2% | 101% | 100% | 95.4% | 98.3% | 99.7% | 112% | 121% | 
O=C(OC[C@H]1O[C@H](OC(=O)c2cc(O)c(O)c(OC(=O)c3cc(O)c(O)c(O)c3)c2)[C@H](OC(=O)c2cc(O)c(O)c(OC(=O)c3cc(O)c(O)c(O)c3)c2)[C@@H](OC(=O)c2cc(O)c(O)c(OC(=O)c3cc(O)c(O)c(O)c3)c2)[C@@H]1OC(=O)c1cc(O)c(O)c(OC(=O)c2cc(O)c(O)c(O)c2)c1)c1cc(O)c(O)c(OC(=O)c2cc(O)c(O)c(O)c2)c1 | 33.5% | 53.6% | 36.6% | 22.3% | 38% | 10.6% | 7.17% (active) | 78.6% | 80.4% | 
CCC1=C(c2ccc(OC)cc2)C(C)Oc2cc(OC(C)=O)ccc21 (stereo unspecified) | 102% | 71.9% | 88.6% | -0.227% (active) | 68.3% | 74% | 90.6% | 93.7% | 89.7% | 
COc1cc(/C=C2\COc3ccc(O)cc3C2=O)cc(OC)c1 | 12% | 87% | 50.5% | 30.1% | 53.8% | 62.6% | -65.5% (active) | 94.4% | 101% | 
CCCCCCCC/C=C\CCCCCCCCOc1ccccc1CC(=O)NCC[N+]1(C)CCCC1 | 18% | 79% | 60.4% | 47.6% | 17.5% | 67.1% | 72% | 96.7% | 106% | 
Nc1c2ccccc2nc2ccccc12 (tested in a mixture with another compound) | 0.0152% (active) | 31.9% | 29.4% | 13.7% | 17% | 5.82% (active) | 4.92% (active) | 36.2% | -5.63% (active) | 
CCCCCCCCCCC[C@@H](C[C@H]1OC(=O)[C@H]1CCCCCC)OC(=O)[C@@H](CC(C)C)NC=O | 38.4% | 82.4% | 55.6% | 63% | 50.4% | 77.3% | 14.1% | 111% | 55.9% | 
C[C@@H]1CC[C@H]2[C@@H](C)C(O)O[C@@H]3O[C@]4(C)CC[C@@H]1[C@]32OO4 (stereo partly specified) | 17.7% | 52.5% | 57.7% | 25.5% | 15.1% | 31% | 11.7% | 78% | 27% | 
Cc1cc(NCCCNc2ccnc3cc(Cl)ccc23)nc(N2CCN(C)CC2)n1 | 15.2% | 76.6% | 115% | 69.7% | 51.5% | 33.4% |  | 88.3% |  | 
COc1ccc2c(c1)nc(N)c1c3cc(OC)c(OC)cc3cn21 | 9.28% (active) | 57.1% | 62.2% | 30.6% |  | 22.1% | 53.2% | 57.5% | 47.7% | 34.1%
COc1ccc(OC)c(NC(=O)c2cc3oc4ccccc4c3cc2O)c1 | 100% | 84% | 92.7% | 120% |  | 79.7% | 109% | 101% | 96.1% | 91.1%
Cc1ccsc1/C=C/C1=NCCCN1C | 99.3% | 102% | 104% | 100% | 90.5% | 106% | 95.6% | 103% | 92.6% | 
